Assay outcomes as filed in PubChem.
CF NFkB block: cystic fibrosis NF-kB activation inhibition | inhibition, % at 5 µM | AID 588850 | KKLEB NF-kB-GFP reporter, PAF-induced, GFP fluorescence overnight | hit rate 0.86% among 360,000;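 active = at least 50% inhibition at 5 µM, scaled per plate between neutral and stimulator controls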;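 also: PAF is a Pseudomonas aeruginosa culture filtrate used as stimulus; plate controls were PAF-stimulated DMSO wells for no effect and unstimulated DMSO wells for full effect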
TWEAK-Fn14 inh: blocks TWEAK-Fn14 interaction in a reporter cell assay; AID 1159606; inhibition, % at 10 µM; hit rate 2% among 360,000; TWEAK-stimulated Fn14 reporter cells, luciferase luminescence, 8 h; in the data active = inhibition above about 50%
HIF-2a block: inhibitors of HIF-2a; inhibition, % at 18.8 µM; AID 624352; 786-0 RCC cells HIF-2a reporter, luciferase luminescence, overnight; hit rate 0.72% among 360,000;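 active = inhibition of the luminescence signal of 40% or more relative to plate controls, in a single-dose primary screen at 18.75 µM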
KKLEB cytotox: counter-screen for CF NF-kB inhibitors: cytotoxicity; activity change (cytotoxicity), % at 5 µM; hit rate 0.36% among 360,000; KKLEB CF airway cells viability, ATPlite luminescence, overnight; active compounds read low; cells stimulated with P. aeruginosa culture filtrate;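 active = corrected activity change at or below -50% at 5 µM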
Peg3 promoter: reduces Peg3 promoter-driven luciferase expression in HeLa; HeLa PEG-Prom luciferase reporter, luminescence, overnight; inhibition, % at 20 µM; hit rate 1.7% among 360,000; AID 588405;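 active = inhibition of at least 50% at 20 µM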
TROY NFkB inh: TROY signaling inhibition | AID 1347056 | hit rate 0.98% among 360,000 | inhibition, % at 10 µM | Q293 LMP1-TROYcd NF-kB luciferase reporter, 4 h;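 active = compounds whose plate-normalised and pattern-corrected inhibition of the luciferase reporter signal at the single screening dose is 50% or more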
CF NFkB conf: confirmation of cystic fibrosis induced NF-kB inhibitors. inhibition, % at 5 µM. shares compounds with CF NFkB block. hit rate 64% among 1,300. KKLEB CF airway cells, PAF-induced NF-kB-GFP fluorescence, overnight; in the data active = inhibition above about 40%;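 also: stimulus PAF is a Pseudomonas aeruginosa filtrate and not platelet activating factor; plate controls were DMSO wells with stimulus for no effect and unstimulated DMSO wells for full effect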
Mdm2 MdmX conf: Mdm2/MdmX (human) interaction inhibition, confirmed. inhibition, % at 8 µM. hit rate 99% among 740. shares compounds with HIF-2a block. SaOS-2 split-luciferase Mdm2/MdmX complementation, luminescence;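 active = mean inhibition of the luminescence signal across two replicates at or above 26 percent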
Target sequence (O15151 whole entry, looked up): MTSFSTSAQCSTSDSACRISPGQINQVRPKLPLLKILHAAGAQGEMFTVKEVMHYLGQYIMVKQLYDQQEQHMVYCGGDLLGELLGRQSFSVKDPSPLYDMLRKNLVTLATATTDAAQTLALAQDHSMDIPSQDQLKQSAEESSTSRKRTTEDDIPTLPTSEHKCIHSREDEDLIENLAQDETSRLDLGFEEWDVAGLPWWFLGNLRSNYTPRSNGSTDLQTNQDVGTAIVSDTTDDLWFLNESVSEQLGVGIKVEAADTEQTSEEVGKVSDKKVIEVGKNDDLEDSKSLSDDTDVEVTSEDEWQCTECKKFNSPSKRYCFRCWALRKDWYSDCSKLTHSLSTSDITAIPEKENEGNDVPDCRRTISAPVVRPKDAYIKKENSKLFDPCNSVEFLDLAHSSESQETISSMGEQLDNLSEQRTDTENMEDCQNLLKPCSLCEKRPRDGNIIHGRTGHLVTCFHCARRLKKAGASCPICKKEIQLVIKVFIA
Target sequence (Q00987 whole entry, looked up): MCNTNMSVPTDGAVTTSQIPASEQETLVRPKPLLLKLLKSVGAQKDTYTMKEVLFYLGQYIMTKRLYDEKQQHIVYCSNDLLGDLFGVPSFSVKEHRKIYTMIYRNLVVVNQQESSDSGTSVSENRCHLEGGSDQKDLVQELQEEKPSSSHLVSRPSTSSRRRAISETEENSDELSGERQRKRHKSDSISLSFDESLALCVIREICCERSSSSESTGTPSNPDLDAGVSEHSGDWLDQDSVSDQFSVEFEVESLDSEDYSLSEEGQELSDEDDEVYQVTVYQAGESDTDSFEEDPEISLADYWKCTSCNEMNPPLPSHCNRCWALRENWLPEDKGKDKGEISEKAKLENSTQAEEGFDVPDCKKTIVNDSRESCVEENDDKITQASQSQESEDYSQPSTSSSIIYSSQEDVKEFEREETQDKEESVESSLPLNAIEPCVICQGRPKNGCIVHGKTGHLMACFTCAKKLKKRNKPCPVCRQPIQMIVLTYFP
HIF-2a inh conf: confirmation of HIF-2a inhibitors | shares compounds with HIF-2a block | 786-0 RCC cells, HIF-2a luciferase reporter luminescence, overnight | inhibition, % at 18.8 µM | hit rate 56% among 1,800 | AID 651580;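 active = mean inhibition across four replicates of at least 40 percent at the single tested concentration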
HIF-1a cs: inhibits HIF-1a reporter, a counter-screen for HIF-2a inhibitors; hit rate 72% among 1,800; AID 651589; shares compounds with HIF-2a block; inhibition, % at 18.8 µM; MiaPaCa-2 HIF-1a luciferase reporter, desferoxamine, overnight;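 active = mean inhibition of the reporter signal across four replicates at the single tested dose of 50% or more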
The depositor's hits bear a star; x = not tested or not shown. Only some compounds are listed: those with a hit (about 4% of all), similar ones and a draw of the others.

SMILES	CF NFkB block	TWEAK-Fn14 inh	HIF-2a block	KKLEB cytotox	Peg3 promoter	TROY NFkB inh	CF NFkB conf	HIF-2a inh conf	HIF-1a cs	others
Clc1ccc(-c2csc3ncnc(N4CCc5ccccc5C4)c23)cc1	55*	78*	36	-12	35	55*	46*	x	x
Cc1ccccc1NC(=O)Nc1nc2ccc(S(C)(=O)=O)cc2s1	21	-72	-130	-27	-83	-26	x	x	x
C[C@H]1Cn2cnc(C(=O)Nc3cccc(Cl)c3)c2C(=O)N1	62*	71*	-6	14	39	52*	91*	x	x
Cc1ccc(-c2nc(Nc3cccc(O)c3)c3ccccc3n2)cc1	-15	31	-35	-14	10	-2	x	x	x
Cc1ccc(-c2nc(N/N=C/c3cccc([N+](=O)[O-])c3)c3ccccc3n2)cc1	-24	-1	-110	-34	-86	-40	x	x	x
Oc1ccc(CCNc2ncnc3ccc(Cl)cc23)cc1	70*	94*	11	-2	10	56*	89*	x	x
CC(=O)Oc1ccccc1Cn1c(C)c(C(=O)NCCC#N)sc1=O	13	14	18	-4	-3	-9	x	x	x
COc1ccc(NC(=O)Cn2ncc(Cl)c(Cl)c2=O)cc1S(=O)(=O)N1CCOCC1	55*	74*	37	-14	97*	-2	18	x	x
COc1ccc2cc3c(N)nn(C(=O)c4ccc(F)cc4)c3nc2c1	63*	55*	-1	-4	-21	38	72*	x	x	Mdm2 MdmX conf=91*
CC(=O)c1ccc(-c2cnc3c(NC=O)cc(-c4ccc(C(=O)NC5CC5)cc4)cn23)cc1	56*	-15	39*	-30	63*	11	61*	37	94*
Cc1cc(C(=O)Cn2ncc(Cl)c(Cl)c2=O)c(C)n1CC(F)(F)F	77*	95*	94*	-22	100*	64*	-23	-15	103*
Cc1nc(Nc2ccc(C(=O)O)cc2)nc(Nc2ccc(C(=O)O)cc2)c1[N+](=O)[O-]	7	12	6	2	11	-1	x	x	x
Nc1nc(N)nc(-c2cc(O)ccc2O)n1	54*	32	-6	4	-17	19	72*	x	x	Mdm2 MdmX conf=101*
Cc1cccc(C)c1OCC(=O)NNC(=O)CCCn1c(=O)oc2ccccc21	15	5	8	-3	10	21	x	x	x
Cc1cc(NC(=O)C(C)C)ncc1NC(=O)c1cccc(F)c1	1	-9	1	-3	-3	2	x	x	x
COc1ccc(CN2CCN(C3CCSCC3)CC2CCO)c(C)c1C (configuration not stated)	-9	-1	16	-10	10	20	x	x	x
Cc1ccc(S(=O)(=O)N2CCCCC2)cc1NC(=O)COc1ccccc1	20	-11	-6	8	-2	-2	x	x	x
COc1cc(OC)c(NC(=O)CC(C)=O)cc1Cl	-7	-13	24	-5	-5	-4	x	x	x
O=C(Nc1ccc(S(=O)(=O)N2CCCCCC2)cc1)c1[nH]ncc1[N+](=O)[O-]	70*	-19	40*	-12	-21	-37	-49	74*	88*
COc1ccc(-c2cc(=O)oc3c(C)c(OC(=O)c4cccs4)ccc23)cc1	72*	38	7	12	31	21	96*	x	x
CN(C)CCCCCCCCCCC(=O)/C=N/O	3	0	0	12	15	-2	x	x	x
COc1ccc(/C=C2\CCC/C(=C\C=N\N(C)C)C2=O)cc1	-35	44	-132	15	-95	-13	x	x	x
O=C(Nc1ccncc1)c1c(Cl)cccc1Cl	64*	55*	41*	-14	6	30	71*	7	14
Cc1nn(-c2cccc(Cl)c2)c2nc(C(F)(F)F)[nH]c(=O)c12	54*	29	-1	-1	42	30	44*	x	x
CCc1cc2cc3c(cc2nc1SCC(=O)Nc1cc(C)on1)OCO3	55*	-16	0	-42	34	11	43*	x	x
SMILES	CF NFkB block	TWEAK-Fn14 inh	HIF-2a block	KKLEB cytotox	Peg3 promoter	TROY NFkB inh	CF NFkB conf	HIF-2a inh conf	HIF-1a cs	others
Cc1cc(NC(=O)c2cc(-c3ccccn3)nc3ccc(Br)cc23)no1	22	-82	5	-11	36	1	x	x	x
Cc1ccc2c(c1)C(=O)C(=O)N2Cc1ccc(Br)cc1	62*	2	-8	-22	-26	17	81*	x	x
O=c1c2ccccc2[nH]c(=S)n1Cc1cccnc1	-17	5	14	-3	15	17	x	x	x
CN1CCN(c2ncnc3scc(-c4ccccc4Cl)c23)CC1	71*	10	14	-26	3	45	74*	x	x
COc1ccc(CC(=O)Nc2cccc(-c3nnc(-c4ccco4)o3)c2)cc1	-31	33	-17	3	22	-31	x	x	x
O=C(COC(=O)c1ccccc1C(=O)c1ccc(Cl)c([N+](=O)[O-])c1)NC1CCCCCC1	86*	98*	93*	-27	104*	78*	106*	-1	106*	Mdm2 MdmX conf=103*
N#CC(C#N)=C1C=CC=CN1/C(=C\c1ccco1)C(=O)c1ccc(-c2ccccc2)cc1	83*	89*	83*	-50	110*	32	-51	97*	106*
O=C(Cn1ncc(Cl)c(Cl)c1=O)Nc1ccc2c(c1)OCO2	64*	75*	95*	-36	96*	2	4	-2	104*	Mdm2 MdmX conf=103*
CCc1cc(SC#N)cc(C)c1NC(=O)CCl	66*	26	46*	-48	-87	9	54*	47*	62*
COc1ccc(N=c2oc3ccc(OC)cc3cc2-c2nc3ccccc3[nH]2)cc1	-11	49	-192	-24	-86	12	x	x	x
